From the supplement of paper PMC12282887
Where a name gives a salt, the structure may show the parent alone. ± gives the standard deviation of the averaged measurements.

Tested on: E. coli BW25113 marRABp lux reporter
Assay: promoter activity interaction Z-score (Lux/OD deviation from empty-vector control); higher = stronger promoter induction by the compound
Experimental: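 E. coli BW25113 (wild type or ΔmarA/ΔsoxS/Δrob) carrying pTU175 luxCDABE promoter reporters was grown in LB in 384-well plates at 37°C with each of 94 compounds at 4 two-fold concentrations, in biological duplicates. Luminescence and OD600 were read every 30 min for 12 h and integrated as AUC over 8 h (0-8 h WT, 1-9 h mutants). Lux AUC was divided by OD AUC; the interaction score is the residual of a Huber robust fit of each promoter against the empty-vector control, then Z-transformed per promoter.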

## O=C(N[C@H](CO)[C@H](O)c1ccc([N+](=O)[O-])cc1)C(Cl)Cl [Chloramphenicol]
0.12 µg/ml, genetic background: wild type
  promoter activity interaction Z-score: 0.131 ± 0.36
0.12 µg/ml, genetic background: ΔmarA
  promoter activity interaction Z-score: 0.172 ± 0.061
0.12 µg/ml, genetic background: Δrob
  promoter activity interaction Z-score: 0.31 ± 0.053
0.12 µg/ml, genetic background: ΔsoxS
  promoter activity interaction Z-score: 0.215 ± 0.0078
0.24 µg/ml, genetic background: wild type
  promoter activity interaction Z-score: 0.735 ± 0.19
0.24 µg/ml, genetic background: ΔmarA
  promoter activity interaction Z-score: 0.695 ± 0.4
0.24 µg/ml, genetic background: Δrob
  promoter activity interaction Z-score: 0.342 ± 0.21
0.24 µg/ml, genetic background: ΔsoxS
  promoter activity interaction Z-score: 0.497 ± 0.14
0.48 µg/ml, genetic background: wild type
  promoter activity interaction Z-score: 1.43 ± 0.31
0.48 µg/ml, genetic background: ΔmarA
  promoter activity interaction Z-score: 1.26 ± 0.45
0.48 µg/ml, genetic background: Δrob
  promoter activity interaction Z-score: 0.873 ± 0.55
0.48 µg/ml, genetic background: ΔsoxS
  promoter activity interaction Z-score: 1.19 ± 0.34
1 µg/ml, genetic background: wild type
  promoter activity interaction Z-score: 0.553 ± 0.19
1 µg/ml, genetic background: ΔmarA
  promoter activity interaction Z-score: -0.609 ± 0.26
1 µg/ml, genetic background: ΔsoxS
  promoter activity interaction Z-score: 1.31 ± 0.5

## COc1ccc2[nH]c([S+]([O-])Cc3ncc(C)c(OC)c3C)nc2c1 (configuration not stated) [Omeprazole]
21.6 µg/ml, genetic background: wild type
  promoter activity interaction Z-score: -0.572 ± 0.095
21.6 µg/ml, genetic background: ΔmarA
  promoter activity interaction Z-score: -0.27 ± 0.18
21.6 µg/ml, genetic background: Δrob
  promoter activity interaction Z-score: -0.128 ± 0.18
21.6 µg/ml, genetic background: ΔsoxS
  promoter activity interaction Z-score: -0.226 ± 0.23
43.2 µg/ml, genetic background: wild type
  promoter activity interaction Z-score: -0.301 ± 0.098
43.2 µg/ml, genetic background: ΔmarA
  promoter activity interaction Z-score: -0.0417 ± 0.55
43.2 µg/ml, genetic background: Δrob
  promoter activity interaction Z-score: -0.0764 ± 0.16
43.2 µg/ml, genetic background: ΔsoxS
  promoter activity interaction Z-score: -0.0512 ± 0.083
86.4 µg/ml, genetic background: wild type
  promoter activity interaction Z-score: -0.582 ± 0.15
86.4 µg/ml, genetic background: ΔmarA
  promoter activity interaction Z-score: -0.305 ± 0.32
86.4 µg/ml, genetic background: Δrob
  promoter activity interaction Z-score: -0.229 ± 0.12
86.4 µg/ml, genetic background: ΔsoxS
  promoter activity interaction Z-score: -0.22 ± 0.21
172.7 µg/ml, genetic background: wild type
  promoter activity interaction Z-score: -0.5175 ± 0.0031
172.7 µg/ml, genetic background: ΔmarA
  promoter activity interaction Z-score: -0.6 ± 0.24
172.7 µg/ml, genetic background: Δrob
  promoter activity interaction Z-score: -0.408 ± 0.15
172.7 µg/ml, genetic background: ΔsoxS
  promoter activity interaction Z-score: -0.421 ± 0.089

## O=C(O)COCCN1CCN(C(c2ccccc2)c2ccc(Cl)cc2)CC1 (configuration not stated) [Cetirizine dihydrochloride]
28.9 µg/ml, genetic background: wild type
  promoter activity interaction Z-score: -0.0717 ± 0.029
28.9 µg/ml, genetic background: ΔmarA
  promoter activity interaction Z-score: 0.0437 ± 0.062
28.9 µg/ml, genetic background: Δrob
  promoter activity interaction Z-score: 0.000338 ± 0.29
28.9 µg/ml, genetic background: ΔsoxS
  promoter activity interaction Z-score: -0.0906 ± 0.0024
57.7 µg/ml, genetic background: wild type
  promoter activity interaction Z-score: 0.151 ± 0.32
57.7 µg/ml, genetic background: ΔmarA
  promoter activity interaction Z-score: -0.0182 ± 0.02
57.7 µg/ml, genetic background: Δrob
  promoter activity interaction Z-score: -0.17 ± 0.18
57.7 µg/ml, genetic background: ΔsoxS
  promoter activity interaction Z-score: -0.0648 ± 0.1
115.5 µg/ml, genetic background: wild type
  promoter activity interaction Z-score: -0.301 ± 0.014
115.5 µg/ml, genetic background: ΔmarA
  promoter activity interaction Z-score: -0.0679 ± 0.12
115.5 µg/ml, genetic background: Δrob
  promoter activity interaction Z-score: -0.391 ± 0.15
115.5 µg/ml, genetic background: ΔsoxS
  promoter activity interaction Z-score: -0.384 ± 0.18
230.9 µg/ml, genetic background: wild type
  promoter activity interaction Z-score: -0.385 ± 0.034
230.9 µg/ml, genetic background: ΔmarA
  promoter activity interaction Z-score: -0.279 ± 0.0034
230.9 µg/ml, genetic background: Δrob
  promoter activity interaction Z-score: -0.565 ± 0.14
230.9 µg/ml, genetic background: ΔsoxS
  promoter activity interaction Z-score: -0.389 ± 0.19
